According to the supplement of paper PMC6555819:

What was measured:
Assay in all cases: PBM binding z-score (relative to random genomic background probes); higher = stronger binding; sequences stand for … in GC…GCGATTGACAGCGTAGAATGAAGG
[1] = system: FXR:RXRa (NR concentration 270 nM, RXRa partner concentration 90 nM)
In short: (§1)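 Custom Agilent 4×180K protein-binding microarrays carried double-stranded probes. Their 34-nt variable regions held direct-repeat seeds, single-nucleotide variants, half-site ablations and random human genomic background sequences. Arrays were incubated 1 h with ligand-free nuclear receptor dimers in PBS pH 7.4, 2% milk, 0.02% Triton X-100, 1 mM DTT, 0.2 mg/mL BSA and 0.4 mg/ml salmon testes DNA. Antibodies against each partner (one per run) detected binding, and scanned fluorescence was regression-normalized. Binding z-scores use random background probes as reference.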

[2] = system: LXRa:RXRa (NR concentration 270 nM, RXRa partner concentration 90 nM)
In short: as §1

[3] = system: LXRa homodimer (NR concentration 270 nM)
In short: as §1

[4] = system: LXRb:RXRa (NR concentration 270 nM, RXRa partner concentration 90 nM)
In short: as §1

[5] = system: LXRb homodimer (NR concentration 270 nM)
In short: as §1

[6] = system: PPARa:RXRa (NR concentration 270 nM, RXRa partner concentration 90 nM)
In short: as §1

[7] = system: PPARg:RXRa (NR concentration 180 nM, RXRa partner concentration 90 nM)
In short: as §1

[8] = system: PPARg:RXRa 270nM:90nM, anti-RXR (NR concentration 270 nM, RXRa partner concentration 90 nM)
In short: as §1

[9] = system: PPARg:RXRa 30nM:10nM, anti-RXR (NR concentration 30 nM, RXRa partner concentration 10 nM)
In short: as §1

[10] = system: PPARg:RXRa 90nM:30nM, anti-RXR (NR concentration 90 nM, RXRa partner concentration 30 nM)
In short: as §1

[11] = system: PPARg:RXRa DBDmut IVT, anti-RXR (DBD mutation: RXRa K156A/R161A, NR concentration 270 nM, RXRa partner concentration 90 nM)
In short: as §1

[12] = system: PPARg:RXRa IVT, anti-PPARg (NR concentration 270 nM, RXRa partner concentration 90 nM)
In short: as §1

[13] = system: PPARg DBDmut:RXRa IVT, anti-PPARg (DBD mutation: PPARg1 K132A/R137A, NR concentration 270 nM, RXRa partner concentration 90 nM)
In short: as §1

[14] = system: PPARg DBDmut IVT, anti-PPARg (DBD mutation: PPARg1 K132A/R137A, NR concentration 270 nM)
In short: as §1

[15] = system: PPARg homodimer (NR concentration 180 nM)
In short: as §1

[16] = system: PXR:RXRa (NR concentration 270 nM, RXRa partner concentration 90 nM)
In short: as §1

[17] = system: PXR homodimer (NR concentration 270 nM)
In short: as §1

[18] = system: RARa:RXR (NR concentration 270 nM, RXRa partner concentration 90 nM)
In short: as §1

[19] = system: RARa homodimer (NR concentration 270 nM)
In short: as §1

[20] = system: RARb:RXRa (NR concentration 270 nM, RXRa partner concentration 90 nM)
In short: as §1

Sequence	PBM binding z-score [1]	PBM binding z-score [2]	PBM binding z-score [3]	PBM binding z-score [4]	PBM binding z-score [5]	PBM binding z-score [6]	PBM binding z-score [7]	PBM binding z-score [8]	PBM binding z-score [9]	PBM binding z-score [10]	PBM binding z-score [11]	PBM binding z-score [12]	PBM binding z-score [13]	PBM binding z-score [14]	PBM binding z-score [15]	PBM binding z-score [16]	PBM binding z-score [17]	PBM binding z-score [18]	PBM binding z-score [19]	PBM binding z-score [20]
CCTCGGAGGACAACAGCAGGTCAGAGCTGCCAGA	0.202	0.89	0.459	0.176	-0.75	0.561	0.1	-0.313	-0.784	-0.736	0.0913	-0.0313	-0.897	-1.32	0.749	0.458	-0.253	0.722	0.0209	2.04
AGAGACAGGTGAGTGAAGGTAACTCAGCTGGACG	0.542	0.207	-0.174	0.279	0.443	0.437	0.497	0.226	0.0896	0.0651	0.422	0.599	0.635	-0.659	0.101	0.0989	0.169	0.435	-0.0726	0.876
CGACAAAGTTCAACTAAGGTAACGTAAAGCACGC	6.54	5.86	3.44	4.09	1.92	4.93	4.38	4.95	2.16	3.95	0.248	1.7	0.707	1.21	2.54	5.16	3.06	3.51	0.942	5.07
TGAATGAGGGTAAAGATCAGGGAACGTGGCGTCG	0.332	0.35	-0.456	-0.0766	0.875	2.98	4.39	5.94	4.5	6.32	2.27	3.04	0.811	1.2	1.24	-0.131	-0.487	0.239	0.383	0.817
GCTGCTAGGTCAGGTTGGTCAGATAACGGGTACG	1.44	0.895	-0.305	0.708	0.0296	1.5	1.03	1.12	-0.213	0.38	2.83	2.3	-0.406	-0.502	0.742	0.425	-0.0616	0.792	0.212	3.22
TCGACTAGGTTAGGGGCATTCAGAATGGCGTCGA	0.141	0.372	-0.304	0.803	-0.322	1.38	1.35	2.49	1.74	2.17	2.47	1.86	0.0313	-0.271	0.688	0.539	-0.0457	0.602	-0.239	1.26
TGAATGAAGTTATAAGATCAGGGAACGTTGCAAA	-0.521	-0.697	-0.369	-0.457	-0.454	-0.296	0.116	-0.239	0.157	-0.0808	-1.2	-0.333	0.559	0.214	-0.63	-0.502	-0.359	-0.42	0.115	-1.82
CGTCAAATTTCAAGGTAACGTAACAGAAAGCAGC	0.0505	-0.0464	0.101	0.163	-0.042	0.466	0.489	-0.149	0.0887	-0.0536	-0.147	0.739	1.23	0.951	0.422	0.33	-0.166	0.634	0.311	0.427
CGAACTAGGTCAGAACAGGACAGTGTAGGATGAT	1.59	0.807	-0.126	0.58	-0.539	3.33	5.09	4.48	1.85	3.29	7.44	7.53	3.18	2.19	1.06	0.998	0.228	0.95	0.229	3.07
CGTCCAAGGTGAGCAGGTCAGTGAAAGCGACGTG	0.495	0.118	-0.619	0.202	-1.28	1.73	0.537	1.08	-0.475	0.388	1.99	2.14	-0.318	-0.865	0.43	0.116	-0.516	0.783	-0.389	2.67
CGAACGAGGGGATGAGTTGATAGCAAATGCCGAT	0.0387	-0.222	-0.351	-0.0303	-0.345	-0.335	0.733	0.0328	-0.38	-0.23	0.602	0.068	0.241	0.151	0.0087	-0.392	0.00406	-0.399	0.243	-0.301
CCTTACGGGTCACTCCGGGTTATAGCATCGGAGT	5.38	6.79	0.448	4.31	0.169	4.62	3.58	4.18	1.34	3.26	1.96	3.06	0.27	-0.00571	1.92	4.6	-0.199	3.88	0.188	3.37
ATCTTTAGGTAACAAGTTCAGTGAAAGAGAGGAC	1.21	1.09	0.889	1.08	1.44	1.41	0.762	1.44	0.49	0.949	2.13	1.75	1.64	1.45	1.33	1.95	1.87	1.32	1.15	1.85
GCTTGTTGGTCAGTAAAAGGTCACACACCGGTCG	3.14	4.29	4.58	4.04	1.25	4.42	3.2	4.25	2.37	4.03	1.37	3.04	0.573	0.581	3.31	4.71	1.12	5.45	1.86	4.32
ATCTCTAGGTAACCAAGTTCAGTGAATGCCGAAC	0.707	1.04	0.708	0.638	0.763	1.33	0.617	0.913	0.376	0.682	3.64	3.09	0.611	1.02	1	1.86	1.98	0.882	0.575	1.36
GGTTACGGGTCAAAGGTTATAGCATGAATAGAAT	7.96	5.86	0.937	5.95	0.466	7.09	11.1	9.43	8.67	10.2	3.06	6.69	1.77	1.31	2.81	6.3	0.489	8.27	1.03	4.72
CCTACTGGGCCATTCAGAGGTCATTAATCATATG	2.24	3.76	5.48	3.81	0.468	3.74	1.99	2.79	0.44	2.02	4.22	4.37	0.0729	0.0343	2.11	4.17	2.46	3.83	0.0599	2.88
CCTTACGGGTCACGCGGTTATAGCACGACGAGCG	6.26	4.51	0.11	3.64	0.0354	5.65	6.07	6.24	2.58	4.96	4.11	4.96	0.683	0.817	1.05	3.53	-0.0866	4.59	0.82	4.33
AATCCAGGGTCATCGTAGGCCAGAGTACGCACAG	7.58	6.18	1.65	4.8	0.807	5.75	6.7	6.07	3.18	4.59	2.54	4.33	1.57	0.689	2.41	5.14	0.854	5.49	1.2	4.32
TCATATAGGTACTACAGGTGAAAGTCGGCATCTA	0.842	1.92	0.924	1.03	0.0353	1.4	0.768	2.18	3.93	2.89	2.86	1.16	0.618	1.02	0.506	0.663	0.0757	0.847	0.606	0.472
ATCGAAAGGTCGGGAGGTGAGTATACAGAAAGGC	2.88	2.4	0.589	2.36	0.968	3.64	2.22	2.42	0.864	1.44	0.224	1.47	2.2	1.16	1.74	2.12	0.567	2.81	1.38	3.48
TCTGATAGGTCAGTTGGTCAGCTAACGAGCTGCC	2.27	2.12	0.378	1.59	0.846	2.67	1.19	2.4	2.52	2.3	2.34	2.26	-0.134	1.25	1.43	0.816	-0.173	1.01	-0.0552	3.63
AGAATGAGGTTATACGTAGTTCAGGGAAGAAAGT	2.23	3.06	0.289	1.93	-0.31	3.55	1.85	2.29	0.654	1.49	3.46	2.53	1.03	0.605	0.814	3.07	0.774	2.66	0.46	1.96
CCGTACGGGTCACTGACAGGTTATAGCATTTGGA	5.54	4.34	0.355	3.7	-0.392	5.35	3.75	4.06	0.781	2.52	1.03	2.52	-0.133	-0.747	1.58	3.74	-0.0858	4.79	0.0778	4
GCAGACAGGTGAAACGCAGGTGACTCAGGGTGGC	0.0191	0.00841	-0.506	-0.401	-1.12	1.18	0.635	0.413	-0.264	-0.0702	0.661	1.27	-0.57	-0.659	-0.182	0.074	-0.467	0.675	-0.193	1.01
AGAACGAGGGCCATGAGTTGATAGCACGGGTGGC	-0.356	-0.437	-0.767	-0.687	-0.764	-0.163	0.614	-0.0464	-0.464	-0.23	0.174	0.141	-0.382	0.0603	-0.217	0.118	-0.232	-0.375	-0.362	0.632
CGAACTAGGTCATTAACAGGACAGTGAATAGTAA	3.27	2.59	0.8	1.88	-0.0794	4.12	7.01	5.93	3.43	5.45	8.02	7.96	3.04	1.69	2.06	1.28	0.557	1.97	0.792	3.27
GTAACGAGGGCAAGTTGATAGCAGAGTTTGATGG	0.832	0.576	-0.256	0.49	0.052	1.9	1.29	1.19	0.279	0.807	3.49	3.09	0.298	0.937	0.983	0.884	1.23	0.596	0.449	2.58
